Screening data from PubChem.
A selection: hits, their analogues and other compounds. The true share with any hit is near 11%.
G9a block = inhibitors of human histone lysine methyltransferase G9a. G9a H3K9 monomethylation, AlphaScreen, 2 h. Potency, µM (series often up to 102 µM), inactives show top-dose activity, negative = inhibition, usual class: inhibitors. Q96KQ7. 350,000 compounds, 8.8% hits; further: on the % scale 0 is the no-effect control and ±100 the full control effect; nearly all actives have a fitted effect of over 75% in size
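Compounds were preincubated with 20 nM G9a for 15 min, after which biotinylated H3K9 peptide (500 nM) and SAM (20 uM) started a 2 h room-temperature reaction. Monomethylated product was quantified by antibody-based AlphaScreen chemiluminescence.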
L3MBTL1 block = inhibitors of human L3MBTL1 | Q9Y468 | AlphaScreen L3MBTL1–H3K9me1 peptide binding | Potency, µM (top dose mostly 57.1 µM), for inactives: at the top dose activity, negative = inhibition, hits mostly inhibitors | 230,000 compounds, 0.66% hits; further: on the % scale 0 is the no-effect control and ±100 the full control effect; nearly all actives have a fitted effect of over 60% in size
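Read-out is AlphaScreen signal from streptavidin donor and nickel chelate acceptor beads (10 ug/mL final each) bridging L3MBTL1 (50 nM) and biotinylated K9-monomethylated H3(1-15) peptide (75 nM), after 30 min compound exposure at room temperature.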
HP1b chromo inh = HP1-beta chromodomain-methylated histone interaction inhibition. P83916. AlphaScreen HP1-beta / biotin-H3K9me3 peptide binding. Potency, µM (series often up to 114 µM), for inactives: at the highest dose activity change, negative = inhibition, most hits filed as inhibitors. 390,000 compounds, 0.56% hits; further: nearly all actives have a fitted effect of over 70% in size
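HP1-beta protein (50 nM final) preincubated 30 min at room temperature with biotinylated H3(1-18)K9me3 peptide (50 nM) in PBS pH 7.4, 0.01% Tween-20, then compound added for 30 min. AlphaScreen streptavidin donor/nickel chelate acceptor beads (10 ug/mL final), 30 min dark, luminescence read.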
JMJD2A Tudor = blocks the human JMJD2A Tudor domain | 390,000 compounds, 4.4% hits | O75164 | AID 504339 | AlphaScreen JMJD2A-Tudor / H3K4me3 peptide binding | Potency, µM (titrated, usually from 114 µM), inactives show at the highest dose activity change, negative = inhibition, hits mostly inhibitors; further: on the % scale 0 is the no-effect control and ±100 the full control effect; nearly all actives have a fitted effect of over 50% in size
BAZ2B block = BAZ2B (human) inhibition; Q9UIF8; AlphaScreen BAZ2B-H3K14Ac peptide displacement; Potency, µM (highest dose often 114 µM), for inactives: at the highest dose activity change, negative = inhibition, actives largely listed as inhibitors; 360,000 compounds, 4.4% hits; AID 504333; further: on the % scale 0 is the no-effect control and ±100 the full control effect; nearly all actives have a fitted effect of over 60% in size
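BAZ2B 50 nM plus b-H3(5-23)K14Ac 50 nM, PBS pH 7.4/0.01% Tween-20, 30 min RT; compound added (max 110 uM), 30 min RT; streptavidin donor/Ni-chelate acceptor beads 10 ug/mL final, 20 min dark; AlphaScreen read.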
Active calls of the source: *; ? = inconclusive; nt = no result given; [ ] = another dose, or the depositor's remark. The call rests on the fitted dose curve; in most records, active means well fitted inhibition curve with a large enough effect; inconclusive means small, poorly fitted or top-dose-only effect; inactive means no such curve, though single readings can be large or run the other way. Potency means the concentration at half of the fitted maximal effect.

SMILES	G9a block	L3MBTL1 block	HP1b chromo inh	JMJD2A Tudor	BAZ2B block
CN(C)S(=O)(=O)c1cccc(NC(=S)NNC(=O)c2cc3ccccc3cc2O)c1	?	-29%	-27%[57 µM]	40µM*	?
COC(=O)c1nc(N2CCN(S(=O)(=O)c3ccc(C)cc3)CC2)c2ccccc2n1	nt	nt	30%	-22%	nt
COc1cccc(-c2nn3c(-c4ccco4)nnc3s2)c1	45µM*	-8%	25%	-19%	6%
COc1cccc(C2=Nn3c(nnc3-c3ccc(OC)cc3OC)SC2)c1	nt	nt	nt	-20%	nt
CCOC(=O)c1c(C)oc2nc(C)nc(N(C)Cc3ccccc3)c12	-32%[59 µM]	nt	23%	27%	-11%[57.1 µM]
COc1ccc(-c2[nH]c(-c3ccc(C(=O)O)cc3)nc2-c2ccccc2)cc1	79µM*	0%	19%	?	79µM*
O=C(O)c1ccc(N2C(=O)/C(=C/c3ccc(-c4ccc([N+](=O)[O-])cc4)o3)C=C2c2ccccc2)cc1	5.6µM*	-26%	14µM*	7.9µM*	11µM*
CCC(C)n1c(S(=O)(=O)O)nc2ccccc21 (centres undefined)	79µM*	nt	33%	-13%	?
COc1ccc(OCCn2ccnc2)cc1	-9%[0.501 µM]	1%[2.29 µM]	33%	4%	-10%
NC1(C(=O)O)CSSC1	nt	nt	?	89µM*	nt
CCN(CC)S(=O)(=O)c1cc(NC(=O)CN2C(=O)NC3(CCCc4ccccc43)C2=O)ccc1C (centres undefined)	50µM*	-2%	4%	-22%	-6%
O=C(Oc1cccccc1=O)c1ccccc1	25µM*	7%	11%	-29%	?
Cc1ccc(C(=O)NNC(=S)Nc2cccc(Cl)c2Cl)cc1[N+](=O)[O-]	5%[12.7 µM]	nt	-7%	-7%	-23%
Cc1nn(CCC(=O)NNC(=S)Nc2cccc(Cl)c2)c(C)c1[N+](=O)[O-]	8.9µM*	13%	-12%	-13%	-2%
Cc1ccc(Cn2c(CNS(=O)(=O)c3ccc(Cl)s3)nc3cccnc32)cc1	31%[59 µM]	nt	26%[57 µM]	-3%	-2%
Cc1ccc(S(=O)(=O)c2nc(S(C)(=O)=O)sc2N2CCC(C)CC2)cc1	35µM*	nt	9%	-36%	-16%
CCCN1CNc2c(c(=O)[nH]c(=S)n2CCc2ccc(Cl)cc2Cl)C1	nt	nt	13%	-12%	nt
COc1ccc(C2C(C(C)=O)=C(C)N=c3s/c(=C\c4ccc5c(c4)OCO5)c(=O)n32)c(OC)c1 (centres undefined)	nt	nt	-7%	-26%[11.4 µM]	nt
Cc1c(C(=O)N2CCN(C3CCS(=O)(=O)C3)CC2)oc2ccc(Cl)cc12 (centres undefined)	-31%	-7%	22%	1%	9%
CCOc1ccc(OCC(=O)Nc2ccc(S(=O)(=O)Nc3cc(C)nc(C)n3)cc2)cc1	14µM*	30%[11.4 µM]	3%	-28%	-6%
COc1ccc(NC(=O)N2CCN(c3nc(-c4cccc(OC)c4)cs3)CC2)cc1	13µM*	-2%	-2%	-29%	?
NC(=O)C1CCN(c2oc(-c3ccccc3)nc2S(=O)(=O)c2ccc(Br)cc2)CC1	nt	nt	48%	32µM*	?
CC(=O)NC(CC(=O)Nc1ccc(S(=O)(=O)N2CCCC2)cc1)c1ccccc1 (centres undefined)	28µM*	0%	42%	-13%[57.1 µM]	nt
COC(=O)/C(=C(O)\C=C\c1ccccc1[N+](=O)[O-])c1nc2ccccc2[nH]1	16%	nt	2%	-26%	-20%
COC(=O)C1=C(C)Nc2c(c(=O)n(C)c(=O)n2C)C1c1cccc(O)c1 (centres undefined)	nt	4%	-4%	-16%	-2%
SMILES	G9a block	L3MBTL1 block	HP1b chromo inh	JMJD2A Tudor	BAZ2B block
Cc1ccc(NC(=O)CSc2nnc3c(n2)[nH]c2ccccc23)cc1	20%	nt	19%	-8%	-1%
COc1cc(C(=O)N2CCN(c3ccc(Nc4ccccc4)nn3)CC2)cc(OC)c1OC	-1%[59 µM]	nt	5%	-16%	-15%
CCc1ccc(Sc2cc(C(=O)O)c3ccccc3n2)cc1	5%[59 µM]	nt	39%	-5%	-4%
CCOC(=O)N1CCN(C2CCCN(C(=O)c3ccccc3N(C)C)C2)CC1 (centres undefined)	43%	nt	7%	-4%	1%
Cc1noc(C)c1-c1nc(NCc2ccccc2)c2ccccc2n1	13%[0.501 µM]	nt	nt	nt	nt
COc1ccc(CC(=O)OCC(=O)c2c(N)n(C)c(=O)n(C)c2=O)cc1OC	45%[2.33 µM]	39%	27%	-15%	48%
CCCCCCCCCCC[N+](C)(C)CC/C=C1/c2ccccc2Sc2ccc(Cl)cc21	35µM*	nt	12%	?	-23%
CCCC(=O)OCCNc1cc(SCc2ccco2)c2nonc2c1[N+](=O)[O-]	20µM*	?	?	?	25µM*
COc1ccc(C(C)C)cc1S(=O)(=O)NCCc1c(C)[nH]c2ccc(C)cc12	?	nt	10%	50µM*	?
CC(C)C(=O)OCc1cc(=O)n2nc(C3CC3)sc2n1	7%[59 µM]	nt	55%	-33%	-30%
Cc1cccc(N2CCN(c3ccc4cc(S(=O)(=O)N5CCC(C)CC5)ccc4n3)CC2)c1C	?	nt	47%	11%	-28%
O=C(NC(=S)N1CCN(c2ccccn2)CC1)c1ccccc1	40µM*	-4%	12%	-14%	-8%
COc1ccc(N2CCN(C(=O)c3cc(-c4cccs4)nc4ccccc34)CC2)cc1	22µM*	-24%	-31%	?	?
CCN1C(=O)c2ccccc2Sc2ccc(C(=O)NCCCN3CCCCC3)cc21	?	nt	59%	-17%	-3%
CC1(C)CC(NS(=O)(=O)OCC(Cl)(Cl)Cl)c2cc(C#N)ccc2O1 (centres undefined)	-1%	8%	22%	32µM*	0%
CCCN1C2=C(C(=O)CC(C)(C)C2)C(c2ccc(F)cc2)C2=C1c1ccccc1C2=O (centres undefined)	11µM*	nt	?	-30%	?
Cc1cccc(OCC(O)CN2CCNCC2)c1 (centres undefined)	nt	3%	37%	-9%	1%
Cc1ccc(NC(=O)C2CCCN2S(=O)(=O)c2cccc3cccnc23)cc1C (centres undefined)	-3%[59 µM]	nt	28%	-11%	-2%
CC(N)C(=O)NC(C(=O)N1CCCC1C(=O)NC(c1ccccc1)c1ccccc1)C(C)C (centres undefined)	9%[2.33 µM]	15%	23%	89µM*	-3%
O=C(Nc1nc2ccccc2s1)c1ccc(N2CCCCC2)c([N+](=O)[O-])c1	?	-22%	-26%	?	10µM*
CCN(Cc1cc(=O)[nH]c2ccccc12)C(=O)C(C)C	6%	-3%	-2%	-7%	-1%
CSCSC1=C(C#N)C(c2ccc(Cl)cc2)C(C(C)=O)=C(C)N1 (centres undefined)	7.9µM*	27%	nt	nt	11%
COC(=O)c1sc(NC(=O)c2ccco2)c(C#N)c1C	35µM*	nt	-25%[57 µM]	-13%	-25%
O=C(COCc1cc(-c2ccco2)on1)Nc1cccc(O)c1	-40%[59 µM]	nt	-26%	-28%	-10%
COc1ccc(-c2ccc(SCC(=O)c3ccc(F)cc3)nn2)cc1OC	35µM*	-1%	14%	-11%	4%
O=C1/C(=C/c2ccco2)SC(=S)N1CCC(=O)N1CCCCC1CCO (centres undefined)	45µM*	nt	37%	-5%	50µM*
CN1CCc2nc(SCC(=O)Nc3ccc(F)cc3)c(C#N)cc2C1	6.3µM*	-8%	nt	nt	-3%
